Sampled rows, rich in hits. Any-hit rate of the full collection: about 3.5%.
MITF primary: blocks human microphthalmia-associated transcription factor | AID 1259374 | inhibition, % at 2.6 µM | AlphaScreen MITF homodimerization, bead proximity signal | actives 0.91% (n = 650,000) | O75030; in the data active = inhibition above about 50%;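 note: 0% = vehicle wells with protein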
Target sequence (O75030 whole entry, looked up): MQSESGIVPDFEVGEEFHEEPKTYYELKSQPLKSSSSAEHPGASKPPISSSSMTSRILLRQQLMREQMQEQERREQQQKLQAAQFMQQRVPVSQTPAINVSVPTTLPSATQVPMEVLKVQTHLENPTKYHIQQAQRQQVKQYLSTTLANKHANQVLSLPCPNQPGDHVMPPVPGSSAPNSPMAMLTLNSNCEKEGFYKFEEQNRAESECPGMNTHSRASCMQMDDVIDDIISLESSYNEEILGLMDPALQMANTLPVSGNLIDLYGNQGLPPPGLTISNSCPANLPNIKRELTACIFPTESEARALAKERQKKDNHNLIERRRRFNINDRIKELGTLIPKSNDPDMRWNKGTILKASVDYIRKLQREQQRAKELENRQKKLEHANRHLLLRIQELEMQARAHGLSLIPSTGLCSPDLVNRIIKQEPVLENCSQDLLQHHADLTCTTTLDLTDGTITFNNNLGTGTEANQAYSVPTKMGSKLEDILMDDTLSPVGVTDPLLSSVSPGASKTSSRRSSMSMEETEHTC
TEAD-YAP block: TEAD-YAP interaction inhibition; HEK-TIYL cells, TEAD-Gal4/YAP UAS-luciferase luminescence; inhibition, % at 9.12 µM; actives 1.4% (n = 640,000); AID 1259422; in the data active = inhibition above about 32%;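 note: 0% = median of test compound wells and 100% = reference inhibitor wells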
FBW7 act: activators of human E3 ligase FBW7; AID 1259310; actives 0.13% (n = 650,000); normalized activity (activation), % at 26.1 µM; Q969H0; AlphaScreen FBW7–phospho-cyclin E peptide binding, activator screen; in the data active = normalized activity above about 1.9%;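 note: purified mutant Fbw7 with reduced substrate affinity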
GPR151 activ: activates the human receptor GPR151. activation, % at 11.2 µM. actives 1% (n = 650,000). PathHunter beta-arrestin GPR151 cells, luminescence. Q8TDV0; in the data active = activation above about 4.9%;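 note: 0% = median of compound wells and 100% = cells with positive control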
GPR151 conf act: human GPR151 activation, confirmation screen; shares compounds with GPR151 activ; GPR151 PathHunter beta-arrestin cells, luminescence, 90 min; % of EA-reagent control over plate median; activation, % at 11.2 µM; 6,700 tested, under 10 active;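 active = mean percent activation across replicates above the confirmation screen cutoff of 4.91%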
GPR119 counter: activates human GPR119 in a GPR151 counter-screen; shares compounds with GPR151 activ; GPR119 PathHunter beta-arrestin cells, luminescence, 90 min; 0 = compound-well median, 100 = enzyme-acceptor control; activation, % at 11.2 µM; actives 0.3% (n = 6,700); AID 1508611;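 active = mean percent activation in the counterscreen above 29.09%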;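 note: counterscreen on off-target GPR119 to flag nonselective hits from the GPR151 activator screen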
Starred values were filed as active, the others as inactive; nt = not tested or not shown; ! = not confirmed by another sample.

SMILES	MITF primary	TEAD-YAP block	FBW7 act	GPR151 activ	GPR151 conf act	GPR119 counter
CCOc1ccc(/C=C2\C(=O)ON=C2c2ccccc2)cc1	6	-5	0	0	nt	nt
COc1ccc(/C=C2/SC(=S)N(NS(=O)(=O)c3ccccc3)C2=O)cc1	-7	-2	0	1	nt	nt
COc1ccccc1C1CC(c2ccc(Cl)cc2)Nc2nnnn21 (stereo unspecified)	8	1	0	5.2*	0	-11
Cn1c(Nc2nc(NCc3ccccc3)c3ncn(-c4ccsc4)c3n2)nc2ccccc21	-3	11	0	3	nt	nt
CC(c1ccco1)N(C)Cc1ccc(C(N)=O)c(=O)[nH]1 (stereo unspecified)	-2	3	0	0	nt	nt
CCc1ccccc1NC(=O)Cn1c(-c2nonc2N)nc2ccccc21	-1	7	0	1	nt	nt
CC(C)N1CCC(N2CCN(Cc3ccc(-c4ccc(Cl)cc4)o3)CC2CCO)CC1 (stereo unspecified)	5	-1	0	6.6*	2	13
COc1cc(OC)c(CN2CCC(N3CCCCC3)CC2)cc1Br	12	1	0	0	nt	nt
COC(=O)c1ccc(N2C(=O)CSC2c2ccc([N+](=O)[O-])cc2)cc1 (stereo unspecified)	-9	-7	-1	-1	nt	nt
O=C(Nc1ccc2oc(=O)ccc2c1)c1ccc([N+](=O)[O-])cc1Cl	6	16	0	9.0*	1	-4
O=C(O)c1ccccc1-c1ccccc1C(=O)NC1CS(=O)(=O)CC1O (stereo unspecified)	-14	-11	0	5.1*	2	16
COC(=O)c1cnc(N2CCN(Cc3ccc4c(c3)OCO4)CC2)c2ccccc12	2	9	0	-1	nt	nt
COc1ccccc1C(=O)Oc1coc(CSc2nc(C)cs2)cc1=O	-13	10	0	7.5*	-1	-5
O=C(O)c1cc2c([nH]c1=O)CCCC2	6	1	0	1	nt	nt
Cc1nnc(SCc2ccc(Cl)cc2)nc1C	7	-22	0	5.2*	0	-5
CC(=O)CSc1nnc(C)n1-c1ccc(N(C)C)cc1	8	-5	0	-1	nt	nt
CCOC(=O)CCNC(=O)N1CCCC(N(C)CCc2ccccn2)C1 (stereo unspecified)	-2	-3	0	5.4*	1	-2
COC(=O)c1ccc(/C=C2\C(=N)N(CC(C)C)C(=O)N(C)C2=O)cc1	-4	1	0	0	nt	nt
c1ccc(Oc2nc(NC3CC3)c3ncn(-c4ccsc4)c3n2)cc1	-9	88*	0	6.6*	4	46*
OCc1cn(-c2ccccc2)nc1-c1ccc2c(c1)OCCO2	-7	-82	0	-2	nt	nt
COc1ccc(/C=N\NC(=O)COc2c(C)cccc2C)cc1OC	2	-4	0	9.9*	0	13
c1ccc(-n2nnnc2CSc2nc3ccccc3o2)cc1	-6	6	0	6.6*	0	2
CCC(C(=O)O)n1c(O)c(/C=C2\C=Nc3ccccc32)sc1=S (stereo unspecified)	13	3	0	9.1*	1	12
CC(C)CCNC(=O)C(Cc1ccccc1)NS(=O)(=O)c1ccc(F)cc1 (stereo unspecified)	9	6	0	4.9*	-1	-6
CCCN(CCO)Cc1ccc(Cl)c(Cl)c1	16	7	0	2	nt	nt
SMILES	MITF primary	TEAD-YAP block	FBW7 act	GPR151 activ	GPR151 conf act	GPR119 counter
O=C1c2ccccc2C(=O)N1c1ccc(N2C(=O)c3ccccc3C2=O)c(Cl)c1	2	1	0	-1	nt	nt
COc1ccc(NC(=O)CCCC(=O)OCC(F)(F)C(F)F)cc1	13	9	0	5.0*	0	6
O=C(CSc1nc2ccc(Nc3nc(N4CCOCC4)nc(N4CCOCC4)n3)cc2s1)NC1CC1	-1	0	0	9.3*	1	12
COC(=O)C(C)Sc1ccc2nnc(-c3ccc(Cl)cc3)n2n1 (stereo unspecified)	-10	-17	0	0	nt	nt
CNC(=O)c1ccccc1Nc1cc(Nc2ccc(C(=O)NC[C@H](O)C(=O)N(C)C)cc2OC)ncc1C(F)(F)F	29	17	0	-1	nt	nt
Cc1ccccc1-n1c(SCC(N)=O)nc2ccccc2c1=O	-9	-3	0	5.2*	-1	-3
O=C(Nc1nccs1)c1ncoc1-c1cccs1	-14	5	0	8.7*	0	4
COCCNC(=O)[C@@H]1C[C@H](NCc2ccccc2)CN1Cc1ccccc1Cl	5	-4	1	8.5*	0	1
COCCn1nnnc1C(c1cc2cccc(C)c2[nH]c1=O)N1CCCCC1 (stereo unspecified)	0	5	0	5.2*	0	1
Cc1ccn2c(C(=O)Nc3ccc(Cl)cc3)c(C)nc2c1	15	-7	0	5.5*	1	3
CN(Cc1ccccc1)C(=O)Cn1ncc2ccsc2c1=O	-7	-30	0	5.6*	-1	-22
COC(=O)c1ccc(C)c(NC(=O)CN(c2ccc(F)cc2)S(C)(=O)=O)c1	-12	2	0	7.1*	-1	-5
COCCCNc1nc2nonc2nc1N1CCN(C2CCCC2)CC1	-1	2	0	5.7*	1	11
COc1cc(C(=O)O/N=C(\N)c2ccc(Br)cc2)cc(OC)c1OC	13	0	0	6.6*	0	-10
COc1cc(Br)c(CN2CCCN(C)CC2)cc1OC	11	4	1	1	nt	nt
Cc1cc(C)cc(NS(=O)(=O)c2ccc(-c3cc(C)no3)cc2)c1	-11	58*	0	8.2*	1	-6
O=S(=O)(Cc1ccc2c(c1)OCO2)c1ccc2ccccc2c1	12	-7	0	5.8*	0	-12
O=C(Nc1ccc(Oc2ccccc2)cc1)Nc1cccc([N+](=O)[O-])c1	23	-8	1	7.0*	0	1
CCOC1CC(c2ccccc2)=NN1c1ccc([N+](=O)[O-])cc1 (stereo unspecified)	12	-48	0	2	nt	nt
O=C(Nc1ccccc1C(=O)O)c1ccc2c(c1)C(=O)N(c1cccc(O)c1)C2=O	4	-7	0	-3	nt	nt
CCOc1ccc(CCNC(=O)Cn2nc(-c3ccc(C)c(S(=O)(=O)N4CCOCC4)c3)c3ccccc3c2=O)cc1OCC	8	5	0	-1	nt	nt
N=C1C(c2nc3ccccc3s2)=C(O)CN1/N=C/C=O	1	2	0	1	nt	nt
O=C1C(=O)N(CCN2CCOCC2)C(c2cccnc2)/C1=C(/O)c1ccc(S(=O)(=O)N2CCOCC2)cc1 (stereo unspecified)	14	3	0	6.5*	1	3
Cc1ccc(C(=O)Nc2nc3ccc4sc(C)nc4c3s2)cc1	10	-19	0	-2	nt	nt

Screening results from PubChem BioAssay.
